# Only some compounds are listed: those with a hit (about 1.4% of all), similar ones and a draw of the others.
# TrxR1 substrate = substrates of rat thioredoxin reductase 1. O89049. purified TrxR1 substrate turnover, NADPH consumption readout. Potency, µM (doses to about 114 µM), for inactives: top-dose activity change, negative = substrate turnover. 390,000 compounds, 0.01% hits; further: potency means the concentration at half of the fitted maximal effect; nearly all actives have a fitted effect of over 50% in size
#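 Rat TrxR1, dispensed at 90 nM, was prereduced with 400 uM NADPH (final) for 5 min at ~22 deg C, then incubated with compound 15 min before 400 uM selenite. A first-read NADPH fluorescence drop versus no-compound background flagged substrates.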
# LDHA inh = inhibitors of human lactate dehydrogenase A; activity change, % (values are at about 110 or 230 µM); P00338; 480,000 compounds, 0.15% hits; purified LDHA, NADH/diaphorase-resazurin fluorescence; stronger effect = lower value; AID 1347041; in the data active means activity change below about -30%; inconclusive means mostly about -25% to -30%;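 further: plate controls were DMSO wells for no effect and wells without enzyme for full effect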
#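 Enzyme activity of human lactate dehydrogenase 5 (2 nM; 0.06 mM NADH, 0.2 mM pyruvate, 5 min, RT) is measured via a resazurin/diaphorase fluorescence readout of residual NADH.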
# PKM2 act = increases activity of human pyruvate kinase M2; AID 1631; P14618; Potency, µM (top dose mostly 57.5 µM), for the others: at the highest dose activation, actives largely listed as activators; 260,000 compounds, 0.34% hits; purified PKM2, Kinase-Glo ATP luminescence, activation; response scale: 0% is enzyme alone, no compound; further: potency means the concentration at half of the fitted maximal effect; nearly all actives have a fitted effect of over 55% in size
#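 Purified hPK-M2 (>95% pure) converted ADP (0.1 mM final) to ATP with 0.5 mM PEP in 50 mM imidazole pH7.2, KCl, MgCl2, Tween 20, BSA; 1 h at room temperature. ATP detected by Kinase-Glo luminescence.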
# mIDH1 inhibitor = inhibitors of human mutant IDH1 R132H; O75874; IDH1-R132H enzyme, NADPH consumption, diaphorase/resazurin fluorescence; 390,000 compounds, 0.093% hits; Potency, µM (series often up to 76.6 µM), without a hit: top-dose activity change, negative = inhibition, hits mostly inhibitors; AID 602179; further: potency means the concentration at half of the fitted maximal effect; nearly all actives have a fitted effect of over 65% in size
# Target sequence (O75874 whole entry R132H, stated change not applied): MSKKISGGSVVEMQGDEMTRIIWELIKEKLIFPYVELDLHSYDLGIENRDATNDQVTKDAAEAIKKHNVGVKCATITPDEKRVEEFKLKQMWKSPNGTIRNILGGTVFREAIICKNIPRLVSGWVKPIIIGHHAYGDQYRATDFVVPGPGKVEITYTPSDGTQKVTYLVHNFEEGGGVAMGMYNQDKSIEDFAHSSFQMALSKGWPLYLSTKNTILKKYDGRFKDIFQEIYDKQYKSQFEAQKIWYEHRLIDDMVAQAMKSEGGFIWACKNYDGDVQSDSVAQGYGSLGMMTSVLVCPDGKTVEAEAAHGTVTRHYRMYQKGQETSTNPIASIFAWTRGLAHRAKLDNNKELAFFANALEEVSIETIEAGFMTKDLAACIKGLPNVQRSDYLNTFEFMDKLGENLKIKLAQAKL
#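 IDH1-R132H (0.5 ug/mL) preincubated 30 min with compound, then NADPH (0.016 mM) and alpha-KG (2 mM) added; 80 min at RT, pH 7.5. Remaining NADPH coupled via diaphorase/resazurin to fluorescence (540/590 nm); concentration-response curves normalized to no-enzyme control.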
# rTrxR1 inhibitor = inhibitors of rat thioredoxin reductase 1. Potency, µM (highest dose often 114 µM), inactives show at the top dose activity change, negative = inhibition, hits mostly inhibitors. O89049. 390,000 compounds, 1% hits. AID 588453. recombinant rTrxR1, NADPH fluorescence consumption, selenite substrate; further: potency means the concentration at half of the fitted maximal effect; nearly all actives have a fitted effect of over 65% in size
#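 Rat TrxR1 (90 nM in the dispensed reagent) was pre-reduced with 400 uM NADPH for 5 min at room temperature, then incubated with compound for 15 min. After 400 uM selenite was added, NADPH fluorescence (Ex 340/Em 450 nm) was followed for 8 min.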
# GLS inh = blocks human kidney-isoform glutaminase activity; Potency, µM (series often up to 45.5 µM), inactives show at the top dose activity change, negative = inhibition, actives largely listed as inhibitors; O94925; 410,000 compounds, 0.21% hits; GLS enzymatic activity, qHTS titration; further: potency means the concentration at half of the fitted maximal effect
#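 hKGA in 45 mM KH2PO4 (pH 8.2), 0.02% Tween-20 with compound, then 1mM L-Glutamine (stock as added) plus glutamate oxidase/HRP/Amplex red coupling mix. Fluorescence read initially and after 30 min at RT; signal change reflects glutamate formation.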
# * = called active by the depositor; ? = inconclusive; / = no result shown; [ ] = dose if it differs, or a comment. Unless noted, the call rests on the fitted dose curve; in most records, active means well fitted curve in the direction sought with a large enough effect; inconclusive means small, poorly fitted or top-dose-only effect, or another doubt; inactive means no such curve, though single readings can be large; an effect the other way counts as inactive or inconclusive. Unless noted, on the % scale 0 is the no-effect control and ±100 the full control effect.
SMILES,TrxR1 substrate,LDHA inh,PKM2 act,mIDH1 inhibitor,rTrxR1 inhibitor,GLS inh
Cn1cc(C(=O)NCCNC(=O)CC2CCCCC2)c2ccccc21,/,11.3,/,/,/,/
CC1CCN(c2nc(SCCN(C)C)c(C#N)c3c2CCCC3)CC1,/,9.3,/,/,/,/
CCc1nnc(NC(=O)c2nc(Cl)ccc2Cl)s1,9.7%,-4.7,/,3.2%,38.9%,-2.1%
CCCCn1c(SCn2nnc3ccccc3c2=O)nc2cc(S(N)(=O)=O)ccc21,6.9%,-8.4,6.2%,8.2%,8.3%,-2.0%
CCCC(=O)C1=C(c2ccccc2)C(C#N)(C#N)C(C#N)=C1N,-9.8%,9.1,-4.9%,9.1%,12.6µM*,49.4%
CCCNC(=O)NC(=O)COC(=O)c1cc(-c2ccco2)nc2ccccc12,/,-2.0,/,/,/,/
COc1ccc(NC(=O)CN2CCN(Cc3ccccc3)CC2)cc1,-2.1%,-5.1,-1.3%,16.9%,13.6%,-1.4%
Cc1ccc(S(=O)(=O)Nc2nc3ccccc3nc2Nc2ccc(F)cc2)cc1,/,6.2,/,/,/,/
CNC(=O)NC(=O)CN(C)c1ccc(I)cc1,/,-20.3,/,/,/,/
CC(=O)Oc1ccccc1C(=O)Nc1ccccc1,6.1%[57.1 µM],-15.6,/,/,1.4%[57.1 µM],-9.6%
Cc1ccc(N2C(=O)CC(Sc3ncccc3C(=O)O)C2=O)cc1 (stereo not given),5.8%,-4.3,2.5%,3.5%,12.3%,0.0%
Cc1ccc2c(c1C)NC(C(=O)O)C1CC=CC21 (stereo not given),13.3%,14.3,-8.4%,-2.4%,2.51µM*,?
O=C(COC(=O)CCS(=O)(=O)c1ccccc1)Nc1ccccc1,-2.0%,-3.7,/,-12.3%,44.7µM*,0.4%
CCCOc1ccc(C(=O)CCN2CCN(C(=O)OCC)CC2)cc1,3.6%[57.1 µM],-0.7,6.8%,0.3%,8.91µM*,0.0%
Cc1ccc2c(=O)cc(C(=O)Nc3nnc(CC(C)C)s3)oc2c1,/,-2.0,/,/,/,/
COCCn1nnnc1C(c1cc2cc(C)ccc2[nH]c1=O)N1CCCCCC1 (stereo not given),5.9%,15.8,1.4%,-1.0%,4.47µM*,2.6%
Cn1c(C(=O)OCC(=O)NCc2ccco2)cc2sccc21,2.4%,-2.3,?,-0.4%,25.1µM*,-6.0%
COc1ccc(N=C2S/C(=C\c3ccc(N4CCOCC4)o3)C(=O)N2CCc2c[nH]c3ccccc23)cc1,/,/,3.16µM*,/,/,/
CCc1ccc(NS(=O)(=O)c2ccc(C)c(C(=O)N3CCOCC3)c2)cc1,1.7%,-44.1*,-22.6%,-2.9%,11.4%,1.5%
CC(C)(C)c1ccc(OCC(=O)NNC(=S)NC(=O)c2ccco2)c(Br)c1,-6.4%,-3.9,5.2%,2.8%,-26.7%,1.4%
CN(C)S(=O)(=O)c1cccc(NC(=S)Nc2cc(Cl)cc(Cl)c2)c1,-7.8%,1.7,0.9%,3.7%,20µM*,-7.4%
CCCCNC(=S)N(C)/N=C/c1ccc(N(CC)CC)cc1,/,5.9,/,/,/,/
O=C(c1ccc(Nc2nc3ccccc3n3nnnc23)cc1)N1CCN(c2cccc(C(F)(F)F)c2)CC1,24.8%,-6.2,/,-13.9%,70.8µM*,-0.6%
C/C=C(/C)C(=O)Nc1cccc(C2=NOC3(C2)C[C@H](C(N)=O)N(C(=O)Cc2ccc([N+](=O)[O-])cc2)C3)c1 (stereo not given in full),-3.8%,1.2,0.3%,-17.9%,10.7%[57.1 µM],-5.2%
CC1=C(C(N)=O)C(c2ccc(Cl)cc2)n2nc(-c3cccc(C)c3)nc2N1 (stereo not given),/,-0.9,/,/,/,/
SMILES,TrxR1 substrate,LDHA inh,PKM2 act,mIDH1 inhibitor,rTrxR1 inhibitor,GLS inh
COc1ccc(NC(=S)N2CCN(C(c3ccccc3)c3ccccc3)CC2)cc1OC,-9.8%,5.3,0.0%,-0.7%,-10.2%,-4.5%
COc1ccc(NC(=O)CSc2oc(-c3ccc(C)cc3)nc2S(=O)(=O)c2ccc(C)cc2)c(OC)c1,6.8%[2.29 µM],10.9,/,3.3%,50.1µM*,-0.6%
COc1cc(OC)c(Nc2c3c(nc4nc(-c5cccs5)nn24)CCCC3)cc1Cl,-0.2%[57.1 µM],6.2,/,31.6µM*,5.8%[57.1 µM],2.3%
O=S(=O)(NCC(c1cccnc1)S(=O)(=O)c1ccccc1)c1ccc(Cl)cc1 (stereo not given),/,-19.2,/,/,/,/
COc1cc(C2Nc3cccc4cccc(c34)N2)cc(OC)c1O,10.6%,8.0,-15.4%,12.2%,15.8µM*,7.2%
COc1cc(/C=N/NC(=S)NCCN2CCOCC2)cc(OC)c1O,4.6%[57.1 µM],6.0,3.1%,24.2%,-7.7%[57.1 µM],3.98µM*
Cc1nc2ccc(S(=O)(=O)Nc3ccccc3C)cc2s1,-6.0%,-7.9,15.8µM*,-4.0%,8.8%,15.1%
Cc1ccc(S(=O)(=O)Cc2ccc(C(=O)N3CCc4ccccc4C3)o2)cc1,-6.8%,-0.7,-13.3%,-9.8%,70.8µM*,-19.9%
N#Cc1c(-c2ccccc2)nc(SCC(=O)NC2CCCCC2)[nH]c1=O,-1.3%,-1.0,-4.6%,-0.3%,0.9%,11.7%
Cc1cccc(-n2nnnc2C2(Nc3ccccc3)CCCC2)c1,/,3.5,/,/,/,/
O=C(OC1CCCCC1)c1ccc(SCc2ccccc2F)c([N+](=O)[O-])c1,/,4.6,/,/,/,/
Cc1cccc(OCCOC(=O)c2cc(C)nc3ccccc23)c1,/,-3.3,/,/,/,/
C/C=C\C=C/C(=O)Nc1cccc(C2=NOC3(C2)C[C@@H](C(N)=O)N(C(=O)CCCCC)C3)c1 (stereo not given in full),4.2%,0.2,?,-3.4%,14.1µM*,-9.3%
Cc1cc(C)n2cc(CSc3nnnn3-c3ccc(Cl)cc3)nc2n1,10.3%[57.1 µM],-8.7,15.8µM*,4.7%,8.9%[57.1 µM],4.6%
Cc1c(C(=O)NC(c2ccc(Cl)cc2)c2nccn2C)oc2ccccc12 (stereo not given),/,4.7,/,/,/,/
CC1=C(CC(=O)O)c2cc(F)ccc2/C1=C\c1ccc(S(C)(=O)=O)cc1,8.8%[57.1 µM],/,/,/,14.9%[57.1 µM],-10.9%
Cc1cc2c(cc1C)N(C(=O)CCl)CC(=O)N2,/,-4.3,/,-10.2%,/,1.8%
O=C1CSC(c2cn(-c3ccccc3)nc2-c2cc3ccccc3o2)N1Cc1ccccc1 (stereo not given),15.2%,2.8,0.3%,3.2%,20.0%,-2.1%
O=C(O)C1Nc2c(C(=O)N3CCOCC3)cccc2C2C=CCC12 (stereo not given),-7.1%,28.1,-6.8%,1.8%,1.58µM*,2.51µM*
O=C(O)Cc1ccc(O)c(O)c1,8.8%[57.1 µM],11.2,10.3%,-3.7%,7.52µM*,-14.6%
CN1CCN(C(=O)C2CCN(c3nc(Cl)nc4nc[nH]c34)CC2)CC1,/,0.9,/,/,/,/
O=C(CCN1CCCC1)c1cccs1,4.7%[57.1 µM],-1.7,7.9%,3.9%,0.398µM*,-1.3%
COCCn1c(=NC(=O)CCS(=O)(=O)c2ccccc2)sc2ccccc21,3.6%,-2.4,/,5.2%,7.08µM*,4.8%
